Source: PubChem BioAssay (EPA / NIEHS)
Several values for one entry are separate records, joined by “and”; a condition that tells them apart may be missing. Equal values may be shown once. Some compounds were tested as several samples or in several runs, with calls that do not always agree. Activity calls are given as the source filed them. Rule for the calls: active = hit-call score of the fitted dose curve at least 0.9, where 1 is the maximum; inactive = score below 0.9.

How the values were obtained:
[1] = BSK_hDFCGF_SRB: Viability Assessment in the BioMAP Diversity Plus: hDFCGF Assay (AID 2283061); conditions: primary human foreskin fibroblasts;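 note: cells exposed to compound for 24 h before the read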
Outline: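 Primary human foreskin fibroblasts; 24 h post-dose; fixed 10% TCA, stained 0.1% SRB, A560 read; total protein as overt cytotoxicity measure; curves fit bidirectionally vs DMSO control.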

[2] = read-out: TIMP metallopeptidase inhibitor 1 (TIMP1), TIMP1 (gene 7076); assay: BSK_hDFCGF_TIMP1: BioMAP Diversity Plus: hDFCGF Assay for TIMP metallopeptidase inhibitor 1 (TIMP1) Biomarker Activity (AID 2283062); conditions: primary human foreskin fibroblasts; actives raise or lower the signal
Outline: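 ELISA readout of TIMP-1 from human dermal foreskin fibroblast cultures 24 h post-dosing. Curves were fitted in both directions against DMSO baseline, with SRB total-protein staining in parallel cultures as a cytotoxicity check.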

[3] = read-out: Monokine induced gamma interferon (MIG), CXCL9 (gene 4283); assay: BSK_hDFCGF_MIG: BioMAP Diversity Plus: hDFCGF Assay for Monokine induced gamma interferon (MIG) Biomarker Activity (AID 2283063); conditions: primary human foreskin fibroblasts; actives raise or lower the signal
Outline: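 Fibroblasts (human foreskin, primary) dosed, 24 h, MIG by ELISA; fit bidirectional vs DMSO.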

[4] = read-out: Matrix Metallopeptidase 1 (MMP1), MMP1 (gene 4312); assay: BSK_hDFCGF_MMP1: BioMAP Diversity Plus: hDFCGF Assay for Matrix Metallopeptidase 1 (MMP1) Biomarker Activity (AID 2283064); conditions: primary human foreskin fibroblasts; actives raise or lower the signal
Outline: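 Primary human foreskin fibroblasts in the hDFCGF system were dosed with test chemical, and MMP1 was measured by ELISA 24 h later. Values come from bidirectional curve fitting against the DMSO baseline.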

[5] = read-out: Vascular cell adhesion molecule 1 (VCAM1), VCAM1 (gene 7412); assay: BSK_hDFCGF_VCAM1: BioMAP Diversity Plus: hDFCGF Assay for Vascular cell adhesion molecule 1 (VCAM1) Biomarker Activity (AID 2283065); conditions: primary human foreskin fibroblasts; actives raise or lower the signal;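 for AC50: VCAM-1 protein level quantified by ELISA after 24 h chemical exposure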
Outline: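 ELISA read-out of VCAM-1 on human skin fibroblasts, 24 h post-dose; gain or loss of signal fitted bidirectionally against DMSO baseline.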

[6] = read-out: Plasminogen activator inhibitor-1 (PAI1), SERPINE1 (gene 5054); assay: BSK_hDFCGF_PAI1: BioMAP Diversity Plus: hDFCGF Assay for Plasminogen activator inhibitor-1 (PAI1) Biomarker Activity (AID 2283066); conditions: primary human foreskin fibroblasts; actives raise or lower the signal
Outline: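 Human foreskin fibroblasts in the hDFCGF system were dosed with compound for 24 h; PAI-1 was quantified by ELISA. Bidirectional curve fitting used DMSO as negative control and baseline.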

[7] = read-out: Intercellular Adhesion Molecule 1 (ICAM1), ICAM1 (gene 3383); assay: BSK_KF3CT_ICAM1: BioMAP Diversity Plus: KF3CT Assay for Intercellular Adhesion Molecule 1 (ICAM1) Biomarker Activity (AID 2283067); conditions: primary human keratinocytes with fibroblasts; actives raise or lower the signal
Outline: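 ELISA readout of ICAM-1; KF3CT human skin co-culture (keratinocytes + foreskin fibroblasts), 24 h post-dose; gain/loss fit vs DMSO baseline.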

[8] = read-out: Interferon-gamma inducible Protein 10 (IP10), CXCL10 (gene 3627); assay: BSK_KF3CT_IP10: BioMAP Diversity Plus: KF3CT Assay for Interferon-gamma inducible Protein 10 (IP10) Biomarker Activity (AID 2283068); conditions: primary human keratinocytes with fibroblasts; actives raise or lower the signal
Outline: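 KF3CT co-culture (keratinocytes + foreskin fibroblasts), 24 h compound, IP-10 by ELISA; bidirectional fit vs DMSO baseline.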

[9] = BSK_KF3CT_SRB: Viability Assessment in the BioMAP Diversity Plus: KF3CT Assay (AID 2283069); conditions: primary human keratinocytes with fibroblasts;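 note: total protein by sulforhodamine B staining as a cytotoxicity measure; read 24 h after compound addition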
Outline: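 Human primary keratinocyte plus foreskin fibroblast co-culture exposed to chemicals for 24 h. Total protein measured by 0.1% sulforhodamine B staining after 10% TCA fixation, read at 560 nm; bidirectional fitting versus DMSO baseline.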

[10] = read-out: Interleukin-1 alpha (IL1a), IL1A (gene 3552); assay: BSK_KF3CT_IL1a: BioMAP Diversity Plus: KF3CT Assay for Interleukin-1 alpha (IL1a) Biomarker Activity (AID 2283070); conditions: primary human keratinocytes with fibroblasts; actives raise or lower the signal
Outline: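 Human keratinocyte plus foreskin fibroblast primary co-culture, sampled 24 h after chemical dosing. IL-1a measured by ELISA; responses fitted bidirectionally against DMSO baseline (negative control), so gain or loss of signal both count.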

Measured: AC50

c1ccc(N=Nc2ccccc2)cc1
inactive: all assays above

O=[N+]([O-])C(Br)(CO)CO
active: [1] 30.5 µM | [2] 32.9 µM | [3] 30.2 µM | [4] 32.3 µM | [5] 26.7 µM | [6] 26.8 µM | [7] 35.8 µM | [8] 34.9 µM | [9] 33.2 µM | [10] 32.5 µM

CN(C)[C@@H]1C(=O)C(C(N)=O)=C(O)[C@@]2(O)C(=O)C3=C(O)c4c(O)cccc4[C@@](C)(O)[C@H]3C[C@@H]12
inactive: all assays above

Cc1ccc([N+](=O)[O-])cc1
inactive: all assays above

COP(=S)(OC)SCN1C(=O)c2ccccc2C1=O
inactive: all assays above

Nc1ccc(N=Nc2ccccc2)cc1
active: [5] 20 µM
inactive: all other assays above

COc1cc(C=O)cc2c1[C@H](COC(N)=O)[C@]1(OC(C)=O)ON2C[C@H]2[C@@H]1N2C(C)=O
active: [1] 2.45 µM | [2] 1.48 µM | [3] 1.25 µM | [4] 0.565 µM | [5] 1 µM | [6] 0.144 µM | [7] 11.6 µM | [8] 13 µM | [9] 3.36 µM | [10] 20 µM

Clc1ccccc1Cl
not listed: [10]
inactive: all other assays above

Nc1cc(Cl)cc(C(=O)O)c1Cl
inactive: all assays above

O=C(O)C1C2CCC(O2)C1C(=O)O (stereo not drawn)
active: [5] 18.6 µM | [6] 6.83 µM
inactive: all other assays above

N#CC(Br)(Br)C(N)=O
inactive: all assays above

ClC1=C(Cl)C2(Cl)C3C(Cl)C=CC3C1(Cl)C2(Cl)Cl (stereo not drawn)
active: [1] 11.2 µM | [2] 9.82 µM | [3] 10.6 µM | [4] 13.4 µM | [5] 8.26 µM | [6] 9.78 µM | [7] 30.2 µM | [8] 15.3 µM | [9] 28.6 µM | [10] 27.3 µM

CCCCCCCCOC(=O)c1ccc(C(=O)OCCCCCCCC)c(C(=O)OCCCCCCCC)c1
inactive: all assays above

CN(C)c1ccc(C(=O)c2ccc(N(C)C)cc2)cc1
inactive: all assays above

Oc1ccccc1Cl
inactive: all assays above

C[N+](C)(C)CC1CO1 (stereo not drawn)
inactive: all assays above

Nc1ccc(Cl)cc1N
active: [5] 9.2 µM
inactive: all other assays above

c1ccc2c(c1)-c1cccc3cccc-2c13
inactive: all assays above

CCNS(=O)(=O)C(F)(F)C(F)(F)C(F)(F)C(F)(F)C(F)(F)C(F)(F)C(F)(F)C(F)(F)F
active: [1] 28.8 µM and 44.8 µM and 47.8 µM | [2] 47.2 µM and 53.5 µM | [3] 19.3 µM and 28.3 µM and 36 µM | [5] 5.73 µM and 13.5 µM | [6] 30.1 µM and 23.3 µM and 47.3 µM | [7] 46.2 µM | [8] 20.9 µM and 30.5 µM and 43.7 µM | [9] 46.1 µM | [10] 41.5 µM and 47.7 µM
inactive: [2] | [7] | [9] | [10]

O=Cc1ccco1
inactive: all assays above

C1=Cc2cccc3cccc1c23
inactive: all assays above

CC(C)(C)OOC(C)(C)CCC(C)(C)OOC(C)(C)C
inactive: all assays above

N#CC(Br)Br
inactive: all assays above

CCN(CC)N=O
inactive: all assays above

COC(=O)c1ccccc1N
inactive: all assays above

CCN(CC)CCO
inactive: all assays above

c1ccc(C2CO2)cc1 (stereo not drawn)
inactive: all assays above

Cn1cc(-c2ccccc2)c(=O)c(-c2cccc(C(F)(F)F)c2)c1
inactive: all assays above

CC(C)(O)c1cnn2c(-c3ccc(F)c(-c4c(F)cccc4C#N)c3)cnc2n1
active: [4] 6.43 µM | [8] 23.2 µM | [9] 33.2 µM
inactive: all other assays above

Clc1ccc(C(c2ccc(Cl)cc2)C(Cl)Cl)cc1
active: [1] 9.91 µM | [2] 11.2 µM | [3] 11.8 µM | [5] 9.19 µM | [6] 7.29 µM | [7] 15.5 µM | [8] 13.9 µM | [9] 12.8 µM | [10] 13.8 µM

CS(=O)(=O)NC(=O)c1cc(Oc2ccc(C(F)(F)F)cc2Cl)ccc1[N+](=O)[O-]
not listed: [4]
inactive: all other assays above

CCCCCCCCCCCCCN1CC(C)OC(C)C1 (stereo not drawn)
not listed: [4]
inactive: all other assays above

Clc1ccc(C(c2ccc(Cl)cc2)C(Cl)(Cl)Cl)cc1
active: [1] 10.6 µM | [2] 13 µM | [3] 15.8 µM | [4] 14.8 µM | [5] 9.94 µM | [6] 8.38 µM | [7] 27.7 µM | [8] 16.3 µM | [9] 18.7 µM | [10] 25.1 µM

Nc1ccc([N+](=O)[O-])cc1
not listed: [4]
inactive: all other assays above

ClCCOCCCl
inactive: all assays above

CCCCCCCCn1sccc1=O
active: [1] 1.73 µM | [2] 2.09 µM | [3] 0.949 µM | [4] 1.43 µM | [5] 1.09 µM | [6] 1.4 µM | [7] 9.79 µM | [8] 8.03 µM | [9] 6.74 µM | [10] 9.05 µM

O=[N+]([O-])c1ccc(Oc2ccc(Cl)cc2Cl)cc1
active: [4] 10.2 µM | [5] 13.5 µM
inactive: all other assays above

CCC[CH2][Sn]([Cl])([CH2]CCC)[CH2]CCC
active: [1] 0.148 µM | [2] 0.148 µM | [3] 0.369 µM | [4] 0.271 µM | [5] 0.148 µM | [6] 0.296 µM | [7] 0.148 µM | [8] 0.342 µM | [9] 0.422 µM | [10] 0.294 µM
